PubChem BioAssay (EPA / NIEHS)
Records with an inconclusive call do not appear. Activity calls are given as the source filed them. Rule for the calls, unless noted: active = hit-call score of the fitted dose curve at least 0.9, where 1 is the maximum; inconclusive = response in the unintended direction; inactive = score below 0.9.

Columns and labels:
[1] = ATG_TAL_CIS: Attagene CIS-FACTORIAL HepG2 Assay for human TAL Basal Promoter (AID 2282966; active = hit-call score of the fitted dose curve at least 0.9, where 1 is the maximum; inactive = score below 0.9;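 note: background control endpoint measuring basal TAL promoter reporter mRNA not a specific factor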); settings: HepG2 Attagene cis-factorial TAL promoter reporter; actives raise or lower the signal
Procedure, shortened: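 HepG2 cells were transiently transfected with promoter-driven multiplexed reporter units and dosed for 24 h. Reporter mRNA was measured by RT-PCR with capillary electrophoresis fluorescence; bidirectional fits used DMSO as baseline, serving as a background control.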

[2] = ATG_TGFb_CIS: Attagene CIS-FACTORIAL HepG2 Assay for human Transforming Growth Factor (TGF) (AID 2282967; active = hit-call score of the fitted dose curve at least 0.9, where 1 is the maximum; inactive = score below 0.9); settings: HepG2 Attagene CIS TGFb reporter, mRNA transcription; actives raise or lower the signal
Procedure, shortened: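 Cells were dosed for 24 hours, after which total RNA was reverse-transcribed and reporter sequences amplified, labeled and sized by capillary electrophoresis. Activity was fitted in both directions against DMSO.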

[3] = ATG_VDRE_CIS: Attagene CIS-FACTORIAL HepG2 Assay for human Vitamin D Receptor Element (VDRE) (AID 2282968; active = hit-call score of the fitted dose curve at least 0.9, where 1 is the maximum; inactive = score below 0.9); settings: HepG2 VDRE cis-reporter transcription, actives raise or lower the signal
Procedure, shortened: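 In transiently transfected HepG2 liver cells, gain or loss of reporter mRNA after 24 h exposure is scored relative to DMSO, using fluorescence detection by capillary electrophoresis of RT-PCR products.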

[4] = molecular target: Nuclear receptor subfamily 1 group I member 3 (Homo sapiens) (UniProt Q14994); assay: ATG_CAR_TRANS: Attagene TRANS-FACTORIAL HepG2 Assay for human Constitutive Androstane Receptor (CAR) (AID 2282969); settings: HepG2 Attagene TRANS-FACTORIAL CAR reporter;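 note: activators raise reporter mRNA above DMSO so AC50 marks induction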
Sequence of Nuclear receptor subfamily 1 group I member 3 (Homo sapiens) (Q14994 whole entry, looked up, the tested form may be a part): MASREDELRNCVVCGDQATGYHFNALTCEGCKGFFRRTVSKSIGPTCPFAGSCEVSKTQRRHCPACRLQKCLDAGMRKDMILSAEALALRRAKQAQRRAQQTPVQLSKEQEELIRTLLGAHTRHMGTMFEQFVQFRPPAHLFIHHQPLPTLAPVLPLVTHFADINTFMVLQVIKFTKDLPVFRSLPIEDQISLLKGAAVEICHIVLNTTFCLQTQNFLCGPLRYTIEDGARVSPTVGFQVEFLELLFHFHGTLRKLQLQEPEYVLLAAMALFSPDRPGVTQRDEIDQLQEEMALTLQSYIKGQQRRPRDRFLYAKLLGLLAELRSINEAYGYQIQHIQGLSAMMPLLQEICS
Procedure, shortened: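 Readout is reporter mRNA induction, quantified by fluorescent primer extension and capillary electrophoresis after RT-PCR. Cells were HepG2 transiently carrying chimeric NR-Gal4 constructs with GAL4-UAS reporters, treated for 24 h; activity scored upward from DMSO.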

[5] = molecular target: Steroid hormone receptor ERR1 (Homo sapiens) (UniProt P11474); assay: ATG_ERRa_TRANS: Attagene TRANS-FACTORIAL HepG2 Assay for human Estrogen-Related Receptor alpha (ERRa) (AID 2282971); settings: HepG2 Attagene TRANS reporter, ERRa transactivation
Sequence of Steroid hormone receptor ERR1 (Homo sapiens) (P11474 whole entry, looked up, the tested form may be a part): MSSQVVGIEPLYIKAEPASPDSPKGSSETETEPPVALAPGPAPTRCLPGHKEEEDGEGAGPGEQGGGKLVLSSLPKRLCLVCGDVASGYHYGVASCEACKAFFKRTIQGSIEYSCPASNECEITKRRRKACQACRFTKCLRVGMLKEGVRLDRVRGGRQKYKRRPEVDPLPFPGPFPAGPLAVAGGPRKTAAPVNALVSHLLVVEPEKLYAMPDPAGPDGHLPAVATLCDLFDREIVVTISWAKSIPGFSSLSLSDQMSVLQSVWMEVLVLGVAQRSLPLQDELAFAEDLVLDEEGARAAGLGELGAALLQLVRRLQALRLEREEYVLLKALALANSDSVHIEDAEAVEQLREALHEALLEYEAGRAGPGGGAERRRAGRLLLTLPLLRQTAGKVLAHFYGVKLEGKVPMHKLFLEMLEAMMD
Procedure, shortened: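 HepG2 cells transiently transfected with multiplexed GAL4-UAS reporter units reading chimeric ERRa-Gal4 activity; 24 h compound exposure. Reporter mRNA measured by RT-PCR, 6-FAM labelling, HpaI digest and capillary electrophoresis; gain of signal fitted versus DMSO baseline.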

[6] = molecular target: X-box-binding protein 1 (Homo sapiens) (UniProt P17861); assay: ATG_Xbp1_CIS: Attagene CIS-FACTORIAL HepG2 Assay for human X-box Binding Protein 1 (XBP1) (AID 2282972; active = hit-call score of the fitted dose curve at least 0.9, where 1 is the maximum; inactive = score below 0.9); settings: HepG2 XBP1 cis-element reporter, Attagene multiplex; actives raise or lower the signal
Sequence of X-box-binding protein 1 (Homo sapiens) (P17861 whole entry, looked up): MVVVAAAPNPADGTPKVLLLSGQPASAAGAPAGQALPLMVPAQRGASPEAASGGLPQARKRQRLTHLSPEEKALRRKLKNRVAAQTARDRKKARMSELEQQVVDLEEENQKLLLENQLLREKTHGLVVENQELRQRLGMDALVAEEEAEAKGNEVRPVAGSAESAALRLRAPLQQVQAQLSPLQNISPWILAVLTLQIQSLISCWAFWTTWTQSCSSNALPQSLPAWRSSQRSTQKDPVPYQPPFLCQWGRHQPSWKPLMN
Procedure, shortened: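 HepG2 cells transiently transfected with multiple cis-element reporter units report endogenous TF activity; 24 h exposure, then reporter mRNA measured by RT-PCR, 6-FAM labelling, HpaI digestion and capillary electrophoresis. Bidirectional fitting versus DMSO.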

[7] = ATG_GAL4_TRANS: Attagene TRANS-FACTORIAL HepG2 Assay for GAL4 (Internal Marker) (AID 2282976); settings: HepG2 Attagene TRANS GAL4 internal marker reporter
Procedure, shortened: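 HepG2 cells transiently transfected with multiplexed GAL4-UAS reporter constructs were dosed for 24 h. Reporter mRNA was measured by RT-PCR, 6-FAM primer extension, HpaI digestion and capillary electrophoresis, and gain of signal was fitted relative to DMSO.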

[8] = molecular target: Estrogen-related receptor gamma (Homo sapiens) (UniProt P62508); assay: ATG_ERRg_TRANS: Attagene TRANS-FACTORIAL HepG2 Assay for human Estrogen-Related Receptor gamma (ERRg) (AID 2282977); settings: HepG2 Attagene TRANS reporter, ERRg transactivation;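 note: hits increase reporter signal over DMSO so potencies reflect activators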
Sequence of Estrogen-related receptor gamma (Homo sapiens) (P62508 whole entry, looked up, the tested form may be a part): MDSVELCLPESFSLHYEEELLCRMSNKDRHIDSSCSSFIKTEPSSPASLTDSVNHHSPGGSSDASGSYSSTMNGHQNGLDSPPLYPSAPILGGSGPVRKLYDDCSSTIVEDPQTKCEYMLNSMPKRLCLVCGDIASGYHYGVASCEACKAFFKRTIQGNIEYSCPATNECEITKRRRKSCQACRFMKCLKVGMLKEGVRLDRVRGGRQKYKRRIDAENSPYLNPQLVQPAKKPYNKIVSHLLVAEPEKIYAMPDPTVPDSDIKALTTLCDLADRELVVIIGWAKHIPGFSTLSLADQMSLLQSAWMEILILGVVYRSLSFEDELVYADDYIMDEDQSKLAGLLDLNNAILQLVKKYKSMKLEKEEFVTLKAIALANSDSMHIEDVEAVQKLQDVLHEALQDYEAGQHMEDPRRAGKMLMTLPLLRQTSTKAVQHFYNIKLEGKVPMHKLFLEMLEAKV
Procedure, shortened: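 HepG2 cells transiently transfected with multiplexed GAL4-UAS reporter units and chimeric NR-Gal4 constructs were exposed to test chemicals for 24 h. Reporter mRNA was measured by RT-PCR, 6-FAM primer extension, HpaI digestion and capillary electrophoresis; gain-of-signal versus DMSO.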

[9] = molecular target: Hepatocyte nuclear factor 4-alpha (Homo sapiens) (UniProt P41235); assay: ATG_HNF4a_TRANS: Attagene TRANS-FACTORIAL HepG2 Assay for human Hepatocyte Nuclear Factor 4 alpha (HNF4a) (AID 2282982); settings: HepG2 HNF4a transactivation reporter, mRNA readout
Sequence of Hepatocyte nuclear factor 4-alpha (Homo sapiens) (P41235 whole entry, looked up): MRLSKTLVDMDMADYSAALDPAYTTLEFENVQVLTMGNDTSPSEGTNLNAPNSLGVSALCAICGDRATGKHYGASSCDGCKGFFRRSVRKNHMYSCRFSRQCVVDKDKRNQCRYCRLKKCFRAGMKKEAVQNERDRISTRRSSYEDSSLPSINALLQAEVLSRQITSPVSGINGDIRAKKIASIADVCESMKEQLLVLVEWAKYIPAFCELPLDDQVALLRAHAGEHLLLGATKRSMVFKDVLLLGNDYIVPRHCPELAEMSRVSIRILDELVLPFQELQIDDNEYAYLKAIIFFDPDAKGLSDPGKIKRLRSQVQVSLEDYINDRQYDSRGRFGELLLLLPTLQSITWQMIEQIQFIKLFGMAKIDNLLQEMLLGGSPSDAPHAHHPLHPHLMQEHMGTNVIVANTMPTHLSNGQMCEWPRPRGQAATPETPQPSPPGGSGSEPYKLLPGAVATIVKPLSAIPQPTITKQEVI
Procedure, shortened: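 Transfected HepG2 reporter cells are dosed for 24 h; reporter RNA is reverse-transcribed, amplified, fluorescently labelled and HpaI-digested before CE sizing. Positive-direction fit against DMSO.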

[10] = ATG_M_06_TRANS: Attagene TRANS-FACTORIAL HepG2 Assay for M06 Transcription Factor (Internal Marker) (AID 2282983); settings: HepG2 Attagene TRANS M06 internal marker reporter;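 note: reporter transcript level by RT-PCR then capillary electrophoresis fluorescence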
Procedure, shortened: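 HepG2 cells transiently transfected with multiplexed GAL4-UAS reporter transcription units; after 24 h compound exposure, reporter mRNA measured by RT-PCR, FAM-labelled primer extension, HpaI digestion and capillary electrophoresis. Gain-of-signal fitted versus DMSO baseline; background control readout.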

[11] = molecular target: Transcriptional activator Myb (Homo sapiens) (UniProt P10242); assay: ATG_Myb_CIS: Attagene CIS-FACTORIAL HepG2 Assay for human Myeloblastosis (Myb) Proto-Oncogene Transcription Factor (AID 2282986; active = hit-call score of the fitted dose curve at least 0.9, where 1 is the maximum; inactive = score below 0.9); settings: HepG2 Attagene CIS-FACTORIAL Myb reporter transcription; actives raise or lower the signal
Sequence of Transcriptional activator Myb (Homo sapiens) (P10242 whole entry, looked up): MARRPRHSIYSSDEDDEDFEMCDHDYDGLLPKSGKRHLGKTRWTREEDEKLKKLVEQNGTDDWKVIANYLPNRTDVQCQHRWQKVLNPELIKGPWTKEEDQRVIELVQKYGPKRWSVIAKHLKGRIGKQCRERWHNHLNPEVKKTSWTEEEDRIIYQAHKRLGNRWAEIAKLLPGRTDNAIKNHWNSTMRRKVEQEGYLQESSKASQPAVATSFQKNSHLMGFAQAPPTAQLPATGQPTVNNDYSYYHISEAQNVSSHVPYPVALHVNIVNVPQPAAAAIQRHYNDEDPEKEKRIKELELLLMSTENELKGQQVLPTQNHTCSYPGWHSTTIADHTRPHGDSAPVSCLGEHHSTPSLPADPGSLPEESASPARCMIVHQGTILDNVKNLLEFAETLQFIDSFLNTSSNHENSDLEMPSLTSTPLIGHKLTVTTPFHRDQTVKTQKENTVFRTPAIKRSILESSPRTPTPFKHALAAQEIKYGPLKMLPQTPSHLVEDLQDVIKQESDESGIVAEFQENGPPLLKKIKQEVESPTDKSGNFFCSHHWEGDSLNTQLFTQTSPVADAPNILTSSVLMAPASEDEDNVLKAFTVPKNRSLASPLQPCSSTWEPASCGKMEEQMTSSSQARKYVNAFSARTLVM
Procedure, shortened: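 Reporter mRNA is quantified by RT-PCR and capillary electrophoresis 24 h after dosing HepG2 cells transfected with cis-regulated reporter units, which track endogenous transcription factor activity. Gain and loss of signal are fitted versus DMSO baseline.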

[12] = molecular target: Androgen receptor (Homo sapiens) (UniProt P10275); assay: ATG_AR_TRANS: Attagene TRANS-FACTORIAL HepG2 Assay for human Androgen Receptor (AR) (AID 2282973); settings: HepG2 Attagene TRANS-FACTORIAL AR reporter transcription
Sequence of Androgen receptor (Homo sapiens) (P10275 whole entry, looked up, the tested form may be a part): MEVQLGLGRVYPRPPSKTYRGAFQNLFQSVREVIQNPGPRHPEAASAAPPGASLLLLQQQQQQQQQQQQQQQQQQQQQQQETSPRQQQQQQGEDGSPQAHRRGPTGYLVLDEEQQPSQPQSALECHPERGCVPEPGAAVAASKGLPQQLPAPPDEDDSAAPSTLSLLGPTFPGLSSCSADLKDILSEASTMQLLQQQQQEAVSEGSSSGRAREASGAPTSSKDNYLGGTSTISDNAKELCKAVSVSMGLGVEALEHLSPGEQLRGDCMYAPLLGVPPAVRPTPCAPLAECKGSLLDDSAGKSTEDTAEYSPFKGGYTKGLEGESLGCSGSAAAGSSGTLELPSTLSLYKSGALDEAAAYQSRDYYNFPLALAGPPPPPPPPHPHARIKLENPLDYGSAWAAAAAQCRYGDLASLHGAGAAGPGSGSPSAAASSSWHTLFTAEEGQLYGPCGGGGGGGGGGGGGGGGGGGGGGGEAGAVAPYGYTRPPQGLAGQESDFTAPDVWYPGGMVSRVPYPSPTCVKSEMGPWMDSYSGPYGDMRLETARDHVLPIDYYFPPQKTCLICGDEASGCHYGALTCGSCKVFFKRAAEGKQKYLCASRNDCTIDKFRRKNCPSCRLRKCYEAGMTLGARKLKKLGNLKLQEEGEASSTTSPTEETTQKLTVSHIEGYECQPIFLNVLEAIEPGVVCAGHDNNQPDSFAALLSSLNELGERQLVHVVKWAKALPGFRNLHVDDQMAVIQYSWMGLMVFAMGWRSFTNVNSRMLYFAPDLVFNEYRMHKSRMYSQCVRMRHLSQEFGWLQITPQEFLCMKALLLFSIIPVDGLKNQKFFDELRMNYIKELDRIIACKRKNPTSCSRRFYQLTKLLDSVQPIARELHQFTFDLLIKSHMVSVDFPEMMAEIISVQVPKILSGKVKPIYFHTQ
Procedure, shortened: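 HepG2 cells transiently transfected with multiplexed GAL4-UAS reporter units and chimeric NR-Gal4 fusion; 24 h compound exposure. Reporter mRNA measured by RT-PCR, 6-FAM labelling, HpaI digestion and capillary electrophoresis; gain-of-signal fitted relative to DMSO baseline.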

[13] = ATG_M_19_TRANS: Attagene TRANS-FACTORIAL HepG2 Assay for M19 Transcription Factor (Internal Marker) (AID 2282974); settings: HepG2 Attagene TRANS-FACTORIAL M19 internal marker reporter
Procedure, shortened: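 Background-control readout: after 24 h chemical exposure of transfected HepG2 carrying GAL4-driven reporter units, RNA was reverse-transcribed, amplified, fluorescently labeled and sized by capillary electrophoresis; gain-of-signal fit against DMSO.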

[14] = molecular target: Glucocorticoid receptor (Homo sapiens) (UniProt P04150); assay: ATG_GR_TRANS: Attagene TRANS-FACTORIAL HepG2 Assay for human Glucocorticoid Receptor (GR) (AID 2282978); settings: HepG2 Attagene TRANS GR reporter, mRNA transcription;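 note: activators score as hits since higher reporter transcript over DMSO is fitted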
Procedure, shortened: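 Readout is reporter transcript from a chimeric GR-Gal4 acting on GAL4-UAS in transfected human HepG2 liver cells after 24 h exposure, quantified by RT-PCR and capillary electrophoresis. Activation fitted upward against DMSO.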

[15] = molecular target: Oxysterols receptor LXR-beta (Homo sapiens) (UniProt P55055); assay: ATG_LXRb_TRANS: Attagene TRANS-FACTORIAL HepG2 Assay for human Liver X Receptor beta (LXRb) (AID 2282981); settings: HepG2 Attagene TRANS GAL4-LXRb reporter, mRNA
Sequence of Oxysterols receptor LXR-beta (Homo sapiens) (P55055 whole entry, looked up, the tested form may be a part): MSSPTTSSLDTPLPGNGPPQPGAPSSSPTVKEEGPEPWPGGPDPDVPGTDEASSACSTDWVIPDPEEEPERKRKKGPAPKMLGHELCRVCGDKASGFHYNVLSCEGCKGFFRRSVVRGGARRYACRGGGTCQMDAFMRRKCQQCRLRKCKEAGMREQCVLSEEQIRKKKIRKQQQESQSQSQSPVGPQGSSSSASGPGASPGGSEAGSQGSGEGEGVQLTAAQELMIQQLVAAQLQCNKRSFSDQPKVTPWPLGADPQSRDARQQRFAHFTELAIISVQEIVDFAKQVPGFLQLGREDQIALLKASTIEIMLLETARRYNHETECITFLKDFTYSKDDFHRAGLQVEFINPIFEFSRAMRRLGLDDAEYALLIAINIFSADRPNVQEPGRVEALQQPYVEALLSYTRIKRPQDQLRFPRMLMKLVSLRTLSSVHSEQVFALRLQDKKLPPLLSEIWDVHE
Procedure, shortened: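 Cells: HepG2, transiently transfected with GAL4-UAS reporter units plus LXRb-Gal4 fusion. Treatment: 24 h. Detection: reporter mRNA by RT-PCR, 6-FAM labelling, HpaI digestion, capillary electrophoresis.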

[16] = ATG_M_32_TRANS: Attagene TRANS-FACTORIAL HepG2 Assay for M32 Transcription Factor (Internal Marker) (AID 2282984); settings: HepG2 Attagene TRANS M32 internal marker reporter
Procedure, shortened: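 Using transiently transfected HepG2 cells exposed to test chemicals for 24 h, reporter transcripts are converted to labelled cDNA fragments and quantified by capillary electrophoresis. DMSO defines the activity baseline.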

[17] = molecular target: Estrogen receptor (Homo sapiens) (UniProt P03372); assay: ATG_ERa_TRANS: Attagene TRANS-FACTORIAL HepG2 Assay for human Estrogen Receptor alpha (ERa) (AID 2282970); settings: HepG2 Attagene TRANS ERa GAL4 reporter, mRNA
Procedure, shortened: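 HepG2 cells transiently transfected with multiplexed GAL4-UAS reporter units; ERa activity read via exogenous chimeric NR-Gal4 protein. After 24 hour compound exposure, reporter mRNA measured by RT-PCR with 6-FAM labelling and capillary electrophoresis; gain-of-signal fitted relative to DMSO.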

[18] = molecular target: Bile acid receptor (Homo sapiens) (UniProt Q96RI1); assay: ATG_FXR_TRANS: Attagene TRANS-FACTORIAL HepG2 Assay for Farnesoid X Receptor (FXR) (AID 2282979); settings: HepG2 Attagene TRANS FXR-GAL4 reporter transcription;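 note: hits raise reporter mRNA above DMSO so AC50 marks FXR activation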
Sequence of Bile acid receptor (Homo sapiens) (Q96RI1 whole entry, looked up, the tested form may be a part): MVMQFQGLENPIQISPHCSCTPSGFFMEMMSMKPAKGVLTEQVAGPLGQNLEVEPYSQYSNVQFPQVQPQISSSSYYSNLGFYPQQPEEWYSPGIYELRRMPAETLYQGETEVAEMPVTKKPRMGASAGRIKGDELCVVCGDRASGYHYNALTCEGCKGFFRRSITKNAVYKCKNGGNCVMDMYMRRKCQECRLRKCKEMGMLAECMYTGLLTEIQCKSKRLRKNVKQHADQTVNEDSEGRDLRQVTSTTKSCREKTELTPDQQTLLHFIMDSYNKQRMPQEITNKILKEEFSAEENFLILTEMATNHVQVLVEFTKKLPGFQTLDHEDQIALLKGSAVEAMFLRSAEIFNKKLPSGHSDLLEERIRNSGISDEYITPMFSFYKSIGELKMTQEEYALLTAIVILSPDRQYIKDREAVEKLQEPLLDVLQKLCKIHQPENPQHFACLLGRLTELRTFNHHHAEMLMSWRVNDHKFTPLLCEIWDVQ
Procedure, shortened: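 HepG2 cells transiently transfected with reporter constructs in which a chimeric FXR-GAL4 protein drives a GAL4-UAS reporter; 24 h compound exposure. Reporter mRNA measured by RT-PCR, FAM labelling, HpaI digestion and capillary electrophoresis; gain-of-signal versus DMSO.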

[19] = molecular target: Oxysterols receptor LXR-alpha (Homo sapiens) (UniProt Q13133); assay: ATG_LXRa_TRANS: Attagene TRANS-FACTORIAL HepG2 Assay for human Liver X Receptor alpha (LXRa) (AID 2282980); settings: HepG2 Attagene TRANS reporter, LXRa transactivation
Sequence of Oxysterols receptor LXR-alpha (Homo sapiens) (Q13133 whole entry, looked up, the tested form may be a part): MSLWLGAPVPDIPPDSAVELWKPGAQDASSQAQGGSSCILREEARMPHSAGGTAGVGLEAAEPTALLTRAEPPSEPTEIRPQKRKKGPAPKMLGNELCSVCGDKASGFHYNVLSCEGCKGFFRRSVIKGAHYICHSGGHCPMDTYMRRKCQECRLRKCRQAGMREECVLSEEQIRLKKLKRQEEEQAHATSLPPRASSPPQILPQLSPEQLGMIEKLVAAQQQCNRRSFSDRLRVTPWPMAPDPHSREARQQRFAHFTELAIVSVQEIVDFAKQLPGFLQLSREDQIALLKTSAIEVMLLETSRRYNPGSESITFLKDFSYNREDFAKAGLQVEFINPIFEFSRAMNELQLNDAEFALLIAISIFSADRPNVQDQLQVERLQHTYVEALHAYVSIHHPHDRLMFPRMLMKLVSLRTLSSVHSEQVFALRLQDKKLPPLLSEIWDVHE
Procedure, shortened: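 HepG2 cells were transiently transfected with multiplexed reporter units driven by chimeric LXRa–GAL4 fusion proteins, then dosed for 24 h. Reporter mRNA was quantified by RT-PCR, fluorescent labelling and capillary electrophoresis; gain of signal fitted against DMSO baseline.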

COCCOCCO
outcome [1]: inactive
outcome [2]: inactive
outcome [3]: inactive
outcome [4]: inactive
outcome [5]: inactive
outcome [6]: inactive
outcome [7]: inactive
outcome [8]: inactive
outcome [9]: inactive
outcome [10]: inactive
outcome [11]: inactive

CCCCCCCc1ccc(O)cc1
outcome [1]: inactive
outcome [2]: inactive
outcome [3]: inactive
outcome [4]: inactive
outcome [6]: inactive
outcome [12]: inactive
outcome [13]: inactive
outcome [7]: inactive
outcome [14]: inactive
outcome [15]: inactive
outcome [9]: inactive
outcome [10]: inactive
outcome [16]: inactive
outcome [11]: inactive

c1ccc(OP(Oc2ccccc2)Oc2ccccc2)cc1
outcome [1]: inactive
outcome [2]: inactive
outcome [3]: inactive
outcome [4]: inactive
AC50 [17]: 74.9 µM (active)
outcome [6]: inactive
outcome [13]: inactive
outcome [14]: inactive
outcome [16]: inactive
outcome [11]: inactive

CCOP(=S)(NC(C)C)Oc1ccccc1C(=O)OC(C)C (stereo unspecified)
outcome [1]: inactive
outcome [2]: inactive
AC50 [3]: 1.5 µM (active)
outcome [4]: inactive
AC50 [17]: 3.51 µM (active)
outcome [5]: inactive
outcome [6]: inactive
outcome [8]: inactive
outcome [14]: inactive
outcome [18]: inactive
outcome [9]: inactive
outcome [10]: inactive
outcome [11]: inactive

O=C(O)C(F)(F)OC(F)(F)C(F)(F)OC(F)(F)C(=O)O
outcome [1]: inactive
outcome [2]: inactive
outcome [3]: inactive
outcome [17]: inactive
outcome [5]: inactive
outcome [6]: inactive
outcome [12]: inactive
outcome [14]: inactive
outcome [18]: inactive
outcome [10]: inactive
outcome [16]: inactive
outcome [11]: inactive

O=C(O)C(F)(F)OC(F)(F)C(F)(F)OC(F)(F)F
outcome [1]: inactive
outcome [2]: inactive
outcome [3]: inactive
outcome [4]: inactive
outcome [17]: inactive
outcome [5]: inactive
outcome [6]: inactive
outcome [12]: inactive
outcome [13]: inactive
outcome [7]: inactive
outcome [8]: inactive
outcome [14]: inactive
outcome [18]: inactive
outcome [19]: inactive
outcome [15]: inactive
outcome [9]: inactive
outcome [10]: inactive
outcome [16]: inactive
outcome [11]: inactive

C/C(=N\NC(=O)Nc1cc(F)cc(F)c1)c1ncccc1C(=O)O
outcome [1]: inactive
outcome [2]: inactive
outcome [3]: inactive
outcome [4]: inactive
outcome [17]: inactive
outcome [6]: inactive
outcome [13]: inactive
outcome [7]: inactive
outcome [14]: inactive
outcome [18]: inactive
outcome [19]: inactive
outcome [9]: inactive
outcome [10]: inactive
outcome [16]: inactive
outcome [11]: inactive

N#Cc1ccc(O)cc1
outcome [1]: inactive
outcome [2]: inactive
outcome [3]: inactive
outcome [4]: inactive
outcome [17]: inactive
outcome [6]: inactive
outcome [13]: inactive
outcome [7]: inactive
outcome [14]: inactive
outcome [18]: inactive
outcome [9]: inactive
outcome [10]: inactive
outcome [16]: inactive
outcome [11]: inactive

O=c1ssc(Cl)c1Cl
outcome [1]: inactive
outcome [2]: inactive
AC50 [3]: 52.6 µM (active)
outcome [4]: inactive
outcome [17]: inactive
AC50 [6]: 45.8 µM (active)
outcome [8]: inactive
outcome [19]: inactive
outcome [15]: inactive
outcome [9]: inactive
outcome [10]: inactive
outcome [16]: inactive
outcome [11]: inactive
